# SF-1 inh – SF-1 (human) inhibition; Q13285; CHO-K1 Gal4-SF-1 LBD luciferase reporter; inhibition, % at 10 µM; 65,000 compounds, 0.55% hits;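 active means inhibition above the mean inhibition of all tested compounds plus 3 SD, cut at about 48% in these data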;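 further: 0% = SF-1 transfected cells with DMSO and 100% = mock-transfected cells lacking SF-1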
# Target sequence (Q13285 whole entry, looked up, the tested form may be a part): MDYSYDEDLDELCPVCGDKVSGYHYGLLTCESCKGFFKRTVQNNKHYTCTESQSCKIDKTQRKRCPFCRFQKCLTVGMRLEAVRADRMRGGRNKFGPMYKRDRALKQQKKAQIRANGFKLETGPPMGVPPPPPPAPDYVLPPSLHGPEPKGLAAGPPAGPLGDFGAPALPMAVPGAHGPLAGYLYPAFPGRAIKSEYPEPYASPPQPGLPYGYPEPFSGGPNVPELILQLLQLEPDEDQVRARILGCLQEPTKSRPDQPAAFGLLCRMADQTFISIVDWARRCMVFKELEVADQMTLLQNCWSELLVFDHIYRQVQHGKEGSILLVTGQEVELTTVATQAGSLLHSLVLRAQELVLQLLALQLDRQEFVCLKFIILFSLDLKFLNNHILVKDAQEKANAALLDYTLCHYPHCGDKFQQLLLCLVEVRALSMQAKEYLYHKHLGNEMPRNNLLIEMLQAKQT
# * hit, by the source's call. The sample as a whole holds a higher share of hits than the screen did.
SMILES,SF-1 inh
Cc1nc2nc(-c3ccccc3)cn2nc1C,55*
O=C(COC(=O)c1ccc(S(=O)(=O)N2CCOCC2)cc1)NC1CCCCCC1,3
CCOC(=O)CSc1nc(-c2ccc3c(c2)OCO3)ccc1C#N,-64
Cc1ccc(OCCSc2nnc(-c3ccncc3)n2C)cc1,6
CCOC(=O)c1sc(-c2ccc(OC)cc2)cc1N,-62
Cc1nn(-c2ccccc2)c2sc(C(=O)OC3CCOC3=O)cc12 (stereo unspecified),16
COc1ccc(N2CCN(C(=O)c3ccc(S(=O)(=O)N4CCOCC4)cc3)CC2)cc1,-13
O=C(c1cc2c(=O)oc3ccccc3c2s1)N1CCN(c2ncccn2)CC1,-4
CCn1ncc(C2=NOC(C(=O)N3CCC(C(N)=O)CC3)C2)c1C (stereo unspecified),1
CC(=O)C1=C(C)OC(N)=C(C#N)C1c1ccco1 (stereo unspecified),-3
Cc1sc2nc3n(c(=O)c2c1C)Cc1ccccc1-3,-56
Cc1cc(/C=c2/sc3nc4ccccc4n3c2=O)c(C)n1-c1ccccn1,85*
O=C(c1ccc2c(c1)OCO2)N1CCN(c2ccc(F)cc2)CC1,-7
COc1ccccc1OCC(=O)c1[nH]c(C)c(C(C)=O)c1C,50*
CCOC(=O)Cc1cn2c(=O)cc(CSCC(=O)Nc3ccc(C)c(C)c3)nc2s1,-5
Cc1cccc(Cn2c(N3CCCCC3C)nc3c2c(=O)[nH]c(=O)n3C)c1 (stereo unspecified),6
NC(Cc1cccc2nsnc12)C(=O)O (stereo unspecified),-5
CC(C)CCNC(=O)CN(CCN1CCOCC1)C(=O)Cn1nnc(-c2ccc(F)cc2)n1,-12
Cc1ccccc1OC(=O)CCC(=O)OCCCC(F)(F)C(F)(F)F,-3
CN=c1scc(C)n1/N=C/c1ccc(O)cc1,25
CC1CCCCN1CCNC(=O)CN1C(=O)COc2ccccc21 (stereo unspecified),7
COc1cc([C@@H]2c3cc4c(cc3[C@H](O)[C@H]3COC(=O)[C@H]23)OCO4)cc(OC)c1OC,78*
O=C(NC1CCCCC1)c1cc2nc3c(c(C(F)(F)F)n2n1)CCCC3,-50
Cc1ccc(C)c(S(=O)(=O)Nc2ccc(S(=O)(=O)Nc3onc(C)c3C)cc2)c1,7
Cc1ccc(SCCNC(=O)C(CO)(CO)CO)cc1,-5
SMILES,SF-1 inh
Cc1c(C(=O)NCc2ccco2)sc2nc(-c3ccccc3)cn12,-52
Cc1ccc(-c2cc3nc(C)cc(NCc4ccco4)n3n2)cc1,-51
O=C(NC12CC3CC(CC(C3)C1)C2)c1ccc(S(=O)(=O)N2CCOCC2)cc1,-2
O=C(Nc1cccc(C(F)(F)F)c1)C1CCN(S(=O)(=O)c2cnc[nH]2)CC1,2
O=C(CSc1n[nH]c(-c2ccncc2)n1)NC1CCS(=O)(=O)C1 (stereo unspecified),10
Cc1occc1C(=O)n1nnc2ccccc21,5
CN(C)C=Nc1ncc2c([nH]c3ccccc32)c1C#N,-16
CCCN(CCC)CCSc1nc(O)c(C(C)C)c(=O)[nH]1,-16
O=C1OCCC1Sc1nnc(-c2ccc3c(c2)OCO3)n1-c1ccccc1 (stereo unspecified),4
CNc1ccccc1-n1ccc(-c2ccccc2)n1,-18
Cc1ccccc1Cn1c2ccccc2c2cn[nH]c(=O)c21,8
CN1CCN(c2ccc(NC(=O)c3ccc4c(c3)OCO4)cc2)CC1,-61
O=C(OCC#CCSc1nc2ccccc2o1)c1ccco1,-24
CCOc1ccc(OCC)c(NC(=O)CSc2nc3c(c(=O)n(C)c(=O)n3C)n2C(C)C)c1,-101
CCOC(=O)/C=C1\CC(=O)Nc2nonc2N1,11
COc1ccc2c(c1)CCc1c(C(=O)NCCN3CCOCC3)noc1-2,3
CCOC(=O)C1=Nc2ccccc2C1=[N+]=[N-],84*
O=C(C1CCCCC1)N1CCN(c2ncccn2)CC1,-4
CCOC(=O)C1CCN(C(=O)CC(NS(=O)(=O)c2ccc(OC)cc2)C(C)C)CC1 (stereo unspecified),-2
Cc1ccc(-c2nnc(Nc3ccccc3)o2)cc1,68*
C=CCNC(=O)C(C#N)c1nc2ccccc2nc1N1CCN(Cc2ccccc2)CC1 (stereo unspecified),-6
CN1CCN(C2=C(Cl)C(=O)N(c3cccc(Cl)c3)C2=O)CC1,15
O=C(NCCn1ccc2ccccc21)c1ccc2c(c1)OCO2,-72
CCOC(=O)C1CCN(S(=O)(=O)c2ccc(-c3nc4ccccc4s3)s2)CC1,-68
O=C1CC(CCC(=O)NC2CC2)c2ccccc2N1 (stereo unspecified),2
SMILES,SF-1 inh
Cc1nnc(NC(=O)C2COc3ccccc3O2)s1 (stereo unspecified),-52
COc1ccc(C2(CN(C(C)=O)C(C)=O)CCCC2)cc1OC,3
CCOC(=O)N1CCC(N2C(=O)c3ccc(C(=O)Nc4ccc(F)cc4F)cc3C2=O)CC1,-6
c1ccc(-c2nc(N3CCCCCC3)c3ccccc3n2)nc1,86*
Cc1cccc(NC(=O)CSc2nnc(-c3cc(C)n(-c4ccccc4)c3C)o2)c1C,73*
Cc1cccc(-n2ncc3c(NCc4ccco4)ncnc32)c1,-93
NC(=O)C1CCC(NC(=O)OCc2ccccc2)CC1 (stereo unspecified),-6
COc1ccc(-c2nc(N3CCOCC3)nc3nn4c(C)c(CCC(=O)O)c(C)nc4c23)cc1,4
c1ccc(-c2nc(NCc3ccco3)c3ccccc3n2)nc1,76*
Cc1ccc(S(=O)(=O)Nc2nc(C)cc(NCCN)n2)cc1,-8
Cn1cccc1C(=O)OCc1cc(Cl)cc2c1OCOC2,-60
O=C(Cc1ccccc1)N(c1ccc(F)cc1)C1C=CS(=O)(=O)C1 (stereo unspecified),7
O=S1(=O)C=C(Sc2nnc(-c3ccccc3)o2)c2ccccc21,66*
COc1ccc(CCNc2c(C)c(C)nc3ncnn23)cc1,81*
O=C1c2ccccc2NC(c2cnc3ccccc3n2)N1O (stereo unspecified),-43
Cc1nc(CNS(=O)(=O)c2ccc3ccccc3c2)cs1,11
CCS(=O)(=O)c1ccc2oc(Nc3ccccc3C)nc2c1,-66
Cc1ccc2c(c1)[nH]c1c(N3CCN(Cc4ccccc4)CC3)ncnc12,50*
COc1cc(CC(NC(C)=O)C(=O)NC2CCN(c3nc(C)cc(C)c3C#N)CC2)cc(OC)c1 (stereo unspecified),71*
Cc1cc(C)c2[nH]c(=O)c(C(c3nnnn3Cc3ccc4c(c3)OCO4)N3CCCCC3)cc2c1 (stereo unspecified),12
CCc1ccc2oc(-c3cc(N)ccc3O)nc2c1,56*
Cc1ccccc1S(=O)(=O)Cc1ccc(C(=O)N2CCN(c3cccc(C)c3C)CC2)o1,82*
O=C(CN1CCOCC1)N(c1ccccc1)c1ccc2ccccc2c1,7
CCCCn1c2c(c(=O)n(C)c1=O)C(c1ccc(OC)cc1)N1CCCCCC1=N2 (stereo unspecified),49*
O=C(NCc1ccco1)Nc1ccc(Br)cc1Cl,-60
SMILES,SF-1 inh
O=C(NCC1CCCO1)c1ccc2nc(N3CCCCC3)sc2c1 (stereo unspecified),-54
O=C(COc1ccc(Cl)cc1)NC1CCSC1=O (stereo unspecified),-3
O=C(Cn1nc(Cc2ccncc2)c2ccccc2c1=O)N1CCc2ccccc2C1,12
Cc1occc1-c1nnc(SCC(=O)NCc2ccco2)n1CC(C)C,-5
CCN1C(=O)/C(=C2/Sc3ccc(OC)cc3N2C)SC1=Nc1cccc(O)c1,51*
CN(C)S(=O)(=O)c1cccc(C(=O)C2=C3SC=C(c4ccccc4)N3CC2)c1,-4
COC(=O)c1ccc(CSc2nc(C)nc3sc(C)c(C)c23)o1,16
